# Screens deposited in PubChem by The Scripps Research Institute Molecular Screening Center.
# PRMT1 inh: PRMT1 (human) inhibition, primary screen | actives 1.3% (n = 370,000) | inhibition, % at 2.79 µM | Q99873 | recombinant PRMT1, activity-based probe fluorescence polarization;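 active = inhibition above about 21% made by adding two undisclosed values, limit read from the data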
# TLR9-MyD88 block: blocks human TLR9 binding to MyD88 | Q9NR96+Q99836 | CHO BLA complementation TLR9-MyD88, CCF4 FRET ratio | inhibition, % at 4.98 µM | actives 0.21% (n = 340,000) | AID 504734;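 active = inhibition above the mean over all tested compounds plus 3 SD, cut at about 21% in these data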
# NOD2-RIPK2 inh: inhibitors of human NOD2-RIPK2 interaction. inhibition, % at 4.98 µM. AID 624267. actives 0.38% (n = 360,000). CHO BLA complementation NOD2-RIPK2, CCF4 ratio. O43353; in the data active = inhibition above about 21%
# Target sequence (O43353 whole entry, looked up): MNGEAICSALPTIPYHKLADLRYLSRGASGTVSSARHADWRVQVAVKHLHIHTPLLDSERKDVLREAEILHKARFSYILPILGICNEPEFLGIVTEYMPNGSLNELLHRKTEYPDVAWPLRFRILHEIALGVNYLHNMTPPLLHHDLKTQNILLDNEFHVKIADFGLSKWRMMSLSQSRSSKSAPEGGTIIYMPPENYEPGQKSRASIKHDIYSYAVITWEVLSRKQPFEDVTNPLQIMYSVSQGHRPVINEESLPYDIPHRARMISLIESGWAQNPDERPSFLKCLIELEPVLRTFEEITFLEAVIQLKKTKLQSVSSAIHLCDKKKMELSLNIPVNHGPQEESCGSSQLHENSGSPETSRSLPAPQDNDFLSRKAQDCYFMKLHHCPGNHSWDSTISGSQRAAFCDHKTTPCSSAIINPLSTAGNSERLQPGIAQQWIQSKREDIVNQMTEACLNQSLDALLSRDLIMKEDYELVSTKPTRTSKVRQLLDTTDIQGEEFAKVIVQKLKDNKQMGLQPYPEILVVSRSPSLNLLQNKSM
# ABHD5-PLIN5 inh: ABHD5-PLIN5 protein interaction inhibition | Split G. princeps luciferase complementation, luminescence, 4 h | Q00G26+Q8WTS1 | actives 0.78% (n = 360,000) | inhibition, % at 4 µM;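 active = inhibition above the mean inhibition across every tested compound plus 3 SD, cut at about 22% in these data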
# rCAG binder: binds r(CAG) RNA repeats; r(CAG) RNA repeat, TO-PRO-1 dye displacement fluorescence; inhibition, % at 3 µM; actives 1.3% (n = 370,000);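 active = inhibition above the plate cutoff, the mean of all test compounds on that plate plus 3 SD, cut at about 35% in these data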;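 also: higher means more dye released from RNA so lower well fluorescence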
# TLR4-MyD88 BLA: blocks binding of human TLR4 to MyD88 | HeLa CL3-4 TLR4/MyD88 BLA complementation, FRET ratio | inhibition, % at 8.4 µM | actives 0.18% (n = 200,000); in the data active = inhibition above about 25%
# rCAG binder conf: r(CAG) RNA repeat binding, confirmation; inhibition, % at 3 µM; actives 70% (n = 4,300); TO-PRO-1 dye displacement fluorescence; shares compounds with rCAG binder;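 active = inhibition above a per-plate cutoff, the mean inhibition of sample wells plus 3 SD, cut at about 35% in these data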;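 also: loss of TO-PRO-1 fluorescence as compound displaces dye from 1x1 AA loop RNA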
# DNA CAG counter: disrupts DNA CAG TO-PRO-1 complex, flagging rCAG hits | actives 94% (n = 4,300) | d(CAG) DNA oligo TO-PRO-1 dye displacement, fluorescence | shares compounds with rCAG binder | inhibition, % at 3 µM;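 active = inhibition above its plate's cutoff, the mean test-well inhibition plus 3 SD, cut at about 4.8% in these data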;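 also: hits displace the dye from DNA and so lower well fluorescence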
# dCAG dye DR: disrupts DNA CAG TO-PRO-1 complex in dose response; shares compounds with rCAG binder; actives 20% (n = 250); IC50, µM; DNA CAG/GTC duplex TO-PRO-1 dye displacement fluorescence; in the data active = IC50 below about 10 µM
# A number is an active result; 0 = inactive; - = no result given. Most compounds without a hit are left out; they make up all but 3.3% or so of the library.
SMILES,PRMT1 inh,TLR9-MyD88 block,NOD2-RIPK2 inh,ABHD5-PLIN5 inh,rCAG binder,TLR4-MyD88 BLA,rCAG binder conf,DNA CAG counter,others
Cc1cccc(S(=O)(=O)NC(=O)C2(C)CCN2C(=O)Cc2ccc(-c3ccccc3)cc2)c1 (stereo not given),0,-,0,0,53,-,49,15,
COc1cc(/C=C(\C(=O)O)c2ccc(S(=O)(=O)N3CCCC3)s2)ccc1OCCC(C)C,0,0,0,0,72,-,57,20,
CCOC(=O)c1ccc2ncc(C(=O)OCC)c(NCc3ccco3)c2c1,0,0,0,0,0,0,-,-,
Cc1cc(S(=O)(=O)c2ccc([N+](=O)[O-])cn2)ccc1Br,0,0,0,0,0,-,-,-,
CCOc1ccccc1-n1c(SCC(=O)Nc2ccccc2C(=O)O)nc2ccccc2c1=O,0,0,0,0,35,-,0,7.8,
Cc1ccc(S(=O)(=O)N2[C@@H](c3ccc(C(C)(C)C)cc3)C(C(=O)O)=CC[C@H]2c2ccc(Cl)c(Cl)c2)cc1,0,0,0,0,68.4,-,49.3,23.9,
CCc1nnc(NS(=O)(=O)c2ccc(NC(=O)c3ccc(Cl)cc3)cc2)s1,0,0,0,0,42.7,0,0,9.1,
O=C(O)c1cccc(N2C(=O)c3ccc4c5c(ccc(c35)C2=O)C(=O)N(c2cccc(C(=O)O)c2)C4=O)c1,0,0,0,0,0,-,-,-,
CCCCn1c(N)c(N(CC(C)C)C(=O)CCCc2nc3ccccc3c(=O)[nH]2)c(=O)[nH]c1=O,0,0,0,0,0,-,-,-,
CC(=O)c1ccc(NC(=O)COC(=O)CCN2C(=O)c3cccc([N+](=O)[O-])c3C2=O)cc1,0,0,0,0,0,0,-,-,
CC(=O)OC(C)C1C2=C(C(=O)CC1(C)O)C(=O)c1c(ccc(-c3ccc4c(c3O)C(=O)C3=C(C4=O)C(C(C)OC(C)=O)C(C)(O)CC3=O)c1O)C2=O (stereo not given),0,0,0,0,59,-,67,34,dCAG dye DR=8
CCOc1ccc(S(=O)(=O)Nc2cc(NS(=O)(=O)c3ccc(OCC)cc3)cc(C(=O)O)c2)cc1,0,0,0,0,58,-,60,24,
CCN(CCCNc1cc2c(c(N)c1S(=O)(=O)O)C(=O)c1ccccc1C2=O)c1ccccc1,22.6,0,0,0,73.5,-,81.4,54.3,
COc1ccc(Cl)cc1NC(=O)CN(C)C(=O)c1ccc(N2CCCCCC2)c([N+](=O)[O-])c1,0,0,0,0,0,-,-,-,
CCC(=O)Nc1ccc(C(=O)OCc2ccccc2)cc1,0,0,0,0,0,0,-,-,
Cc1ccc(S(=O)(=O)Nc2ccc(Br)cc2C(NCC(=O)O)c2ccccc2)cc1 (stereo not given),0,0,0,0,73,0,75,26,dCAG dye DR=0
COc1ccc(CN[C@@H]2CC[C@@]34CCCN3C(=O)CCC[C@H]4C2)cc1OC,0,-,-,-,-,-,-,-,
CC(C)=CCC[C@H](C)CC1Cc2[nH]c(=S)[nH]c(=O)c2C(c2ccc(Cl)cc2)O1 (stereo not given in full),0,-,0,0,35.3,-,42.3,15.8,
C[C@@H]1CN([C@H](C)CO)C(=O)c2cc(Br)cnc2O[C@@H]1CN(C)C(=O)NC1CCCC1,0,0,0,0,0,-,-,-,
N#CC1=C(N)SC(N)=C(C#N)C1c1cccc(Oc2ccccc2)c1,0,0,0,0,60,0,0,11,
CCCC(=O)Nc1sc(-c2ccccc2)c(-c2ccccc2)c1C(=O)O,0,0,0,0,41,-,0,0,
O=[N+]([O-])c1cc2c(ccc3occc32)o1,0,-,-,-,0,-,-,-,
COc1ccc2c(c1)c1ccc3c(c1n2C)C(=O)C=CC3=O,0,0,0,0,54,-,0,8.3,
Cc1cc2nc(-c3cccc(Br)c3)c(Cc3ccsc3)n2c(C)c1Br,0,-,0,0,0,-,-,-,
Brc1cccc(-c2nc3ccc(Br)cn3c2Cc2ccccc2)c1,0,-,0,0,49,-,0,6.2,
SMILES,PRMT1 inh,TLR9-MyD88 block,NOD2-RIPK2 inh,ABHD5-PLIN5 inh,rCAG binder,TLR4-MyD88 BLA,rCAG binder conf,DNA CAG counter,others
O=C(O)CC1S/C(=N/N=C/c2ccc(-c3ccc(Cl)cc3[N+](=O)[O-])o2)NC1=O (stereo not given),0,0,0,0,43.0,0,0,6.6,
COc1ccc(N2CCC(CNC(=S)Nc3ccc(C)cc3C)C2)cc1 (stereo not given),0,0,0,0,0,-,-,-,
COc1ccccc1NC(=O)NC1(C(=O)N2CCC(C)CC2)CCCCC1,0,0,0,0,0,-,-,-,
Cc1ccc([C@H]2C(C(=O)O)=CC[C@@H](c3ccc(Cl)cc3)N2S(=O)(=O)c2ccc(C)cc2)cc1,0,0,0,0,80,-,80,47,
COc1ccc(N(Cc2ccccc2)S(=O)(=O)c2cc(C(=O)O)ccc2Cl)cc1,0,0,0,0,53.0,-,41.7,8.9,
COc1ccc(NS(=O)(=O)c2cccc(C(=O)Nc3ccccc3C(=O)O)c2)cc1,0,0,0,0,66,-,52,20,
O=C(/C=C/c1ccccc1)Nc1cccc(C(=O)O)c1,0,0,0,0,0,0,-,-,
CC1CC(C)CN(C(=O)c2cccc(S(=O)(=O)Nc3cc(C(F)(F)F)ccc3Cl)c2)C1 (stereo not given),0,0,0,0,71.1,0,66.2,27.3,
C[C@@H]1CN([C@@H](C)CO)C(=O)CCCn2cc(nn2)CO[C@H]1CN(C)C(=O)Nc1ccc(C(F)(F)F)cc1,0,-,-,-,0,-,-,-,
CNC(=O)c1c(Cl)cnn1-c1ccccc1,0,-,0,0,0,0,-,-,
COc1ccc(NC(=O)c2cnn(-c3ccccc3)c2C)cc1,0,0,0,0,0,-,-,-,
COc1cccc(N=Nc2c(=O)[nH]n3c(=O)c4c([nH]c23)CCC4)c1,0,0,0,0,38.8,0,0,7.6,
CCC(Sc1ncccc1C(=O)O)C(=O)N1CCCC1 (stereo not given),0,0,0,0,42.8,0,0,0,
Cc1ccc(-c2csc(NC(=O)c3ccc(F)cc3)c2C(=O)O)cc1,0,0,0,0,63,-,39,8.8,
CC(C)c1nnc(NC(=O)CCS(=O)(=O)Cc2ccccc2)s1,0,0,0,0,0,-,-,-,
COc1ccc(C(=O)NNC2=CC(=O)CC(C)(C)C2)cc1OC,0,0,0,0,0,0,-,-,
OC[C@@H]1CN(Cc2ccc(Cl)cc2)C[C@H](n2cnc3c(Nc4ccccc4)ncnc32)O1,0,-,0,0,0,-,-,-,
